MEKK2wt PB1 HTS: raises or lowers MEK5 binding to wildtype human MEKK2 PB1 domain. Q9Y2U5. 290,000 compounds, 1.1% hits. bead flow cytometry, Alexa488-MEK5 binding to MEKK2 WT; actives lie on both sides. binding response (% of control), % at 10 µM; in the data active = binding response below about 67% or above about 130%
MEKK3 PB1 HTS: raises or lowers MEK5 binding to the human MEKK3 PB1 domain; binding response (% of control), % at 10 µM; bead-based flow cytometry, Alexa488-MEK5 binding to MEKK3; actives lie on both sides; 0 = blocked by unlabeled MEK5, 100 = vehicle; AID 1529; Q99759; 290,000 compounds, 1.4% hits;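 active = binding response more than 3 SD above or below the average of its plate-row segment, actives on both sides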;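 note: Alexa488 bead fluorescence after subtracting the streptavidin-only scavenger bead signal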
Target sequence (Q99759 whole entry, looked up, the tested form may be a part): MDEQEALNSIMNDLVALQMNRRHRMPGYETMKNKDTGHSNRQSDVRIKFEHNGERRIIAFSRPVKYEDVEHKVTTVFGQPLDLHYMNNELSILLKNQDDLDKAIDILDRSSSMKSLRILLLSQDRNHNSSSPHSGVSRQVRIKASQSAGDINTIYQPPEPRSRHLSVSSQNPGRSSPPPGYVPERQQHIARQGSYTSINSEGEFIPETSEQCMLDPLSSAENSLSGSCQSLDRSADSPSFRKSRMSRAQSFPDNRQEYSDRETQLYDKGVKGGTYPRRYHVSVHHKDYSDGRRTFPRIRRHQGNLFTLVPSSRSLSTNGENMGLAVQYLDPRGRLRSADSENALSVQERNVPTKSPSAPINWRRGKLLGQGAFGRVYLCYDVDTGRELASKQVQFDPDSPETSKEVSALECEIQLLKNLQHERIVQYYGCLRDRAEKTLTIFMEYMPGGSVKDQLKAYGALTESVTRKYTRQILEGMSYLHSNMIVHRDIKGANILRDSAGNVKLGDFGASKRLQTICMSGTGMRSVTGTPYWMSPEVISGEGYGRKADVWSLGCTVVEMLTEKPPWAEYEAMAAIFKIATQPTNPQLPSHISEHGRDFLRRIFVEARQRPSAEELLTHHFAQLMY
SKN-1 block: blocks SKN-1 activity in C. elegans | C. elegans VP596 Pgst-4::GFP/RFP ratio, acrylamide-induced, 24 h | inhibition, % at 21.8 µM | 360,000 compounds, 0.49% hits;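 active = interference check ratio from 0.5 to 1.5 plus GFP to RFP signal ratio inhibition reaching or exceeding a fixed threshold, cut at about 30% in these data, passing the limit was not always enough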
MEKK2mut PB1 HTS: signal of MEK5 binding to mutant human MEKK2 PB1 domain; AID 1530; bead flow cytometry, Alexa488-MEK5 binding to MEKK2 mutant; 290,000 compounds, 0.35% hits; percent response, % at 10 µM; in the data active = percent response above about 24%, passing the limit was not always enough
CendR NRP1 mod: alters CendR peptide binding to human NRP-1 | 360,000 compounds, 0.85% hits | AID 602438 | FAM-RPARPAR peptide binding to NRP-1, fluorescence polarization | O14786 | inhibition, % at 25 µM;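 active = inhibition or corrected inhibition above about 18%, plus a signal ratio from 0.5 to 1.5, limit read from the data, passing the limit was not always enough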
* = called active by the depositor; . = not tested or not shown. This is a sample that favours compounds with a hit; in the whole collection about 3.2% have one here.

SMILES | MEKK2wt PB1 HTS | MEKK3 PB1 HTS | SKN-1 block | MEKK2mut PB1 HTS | CendR NRP1 mod
O=C(NCc1ccccc1)c1cc(C2CCCN(C(=O)C3CCCCC3)C2)on1 (stereo not drawn) | . | . | 14 | . | 16
Cc1ccc(-n2nnnc2CNC(=O)C2CC(=O)N(c3ccccc3)C2)cc1C (stereo not drawn) | 96 | 97 | -3 | 0 | 28*
COCc1cc(CN2CCCC2)c(O)c2ncccc12 | 103 | 102 | 4 | 1 | 5
COC(=O)CCC(=O)OC1(C)C(=O)C2=CN(c3ccc(OC)cc3)C(c3ccc(OC)cc3)=CC2=C(Br)C1=O (stereo not drawn) | -6.0* | 87 | 8 | -1 | 5
c1ccc(CSc2ncnc3sccc23)cc1 | 99 | 100 | 43* | -4 | 7
O=C1CCC/C=C\C[C@@H](CC(=O)N(CCO)Cc2ccccc2)C(=O)N2CCC[C@H]2CO1 | . | . | -3 | . | 28*
CN1/C(=C\C=C2/SC(=S)N(CC(=O)O)C2=O)C(C)(C)c2ccccc21 | 805* | 145* | 56 | 880* | 136
CC(C)(C)N(NC(=O)Nc1ccccc1)C(=O)c1ccccc1Cl | 102 | 102 | -7 | 5 | 25*
COc1ccc(-n2nnnc2C(c2cccc(OC)c2OC)N2CCN(C/C=C/c3ccccc3)CC2)cc1 (stereo not drawn) | . | . | 11 | . | -2
O=C(O)CCCC(=O)N1N=C(c2c(-c3ccccc3)c3cc(Cl)ccc3[nH]c2=O)CC1c1cccs1 (stereo not drawn) | 103 | 98 | 7 | 1 | -5
O=C(CNC1CCCC1)Nc1ccc(N2CCCCCC2)cc1 | 109 | 101 | -7 | 1 | 4
COC(=O)c1c(NC(=O)c2ccc(C(=O)c3ccccc3)cc2)sc2c1CC(C)(C)NC2(C)C | . | . | -3 | . | -2
CCC1CCC/C1=N\NC(=O)c1ccccc1C (stereo not drawn) | . | . | -9 | . | 14
Clc1ccccc1-c1nc(-c2ccc(Br)o2)no1 | 91 | 87 | 67* | -3 | 11
COc1ccccc1N1CCN(C(=O)COc2cccc3ccccc23)CC1 | 96 | 96 | 10 | 3 | 31*
COC(=O)C1=C(C)NC2=C(C(=O)CC(c3cccs3)C2)C1c1ccsc1 (stereo not drawn) | 99 | 101 | 8 | -2 | 5
COc1ccc2c(c1)OC[C@H]1[C@H]2N2C(=O)CN(CC3CCCO3)C(=O)[C@@]2(C)[C@H]1c1ccccc1 (stereo partly drawn) | . | . | 3 | . | 26*
CCN1C(=O)C2C(c3ccccc3F)NC(Cc3ccc(O)cc3)(C(=O)OC)C2C1=O (stereo not drawn) | 80 | 81 | 37* | -3 | -10
Clc1ccccc1-c1nc(-c2cccnc2)no1 | 95 | 97 | 34* | 0 | 2
Brc1cc(Br)c2nc(-c3cccs3)ccc2c1 | 97 | 102 | 58* | 2 | 4
Oc1c(N=Nc2ccc(F)cc2)ccc2ccccc12 | 110 | 109 | 73 | 3 | -20
OCCN1CCN(c2nc(NCc3ccco3)c3ccccc3n2)CC1 | 104 | 95 | -8 | 5 | 2
O=P(c1ccccc1)(c1ccccc1)c1ccccc1C(Br)Br | . | . | 4 | . | 28*
CCN(CC)CCNC(=O)c1ccc(NC(=O)/C=C/c2ccc3ccccc3n2)cc1 | 0.0* | 87 | 27 | 11 | -38
CN(C)c1ccc(N=Nc2ccc3ncccc3c2)cc1 | . | . | 59* | . | 0
SMILES | MEKK2wt PB1 HTS | MEKK3 PB1 HTS | SKN-1 block | MEKK2mut PB1 HTS | CendR NRP1 mod
CCn1nc(C)c(CN2CCC(n3nccc3NC(=O)CCCc3ccccc3)CC2)c1C | 106 | 101 | -28 | -3 | 1
Cc1ccc(NC(=S)Nc2ccc3[nH]c(=O)[nH]c3c2)cc1C | 102 | 101 | 2 | 0 | -2
N#CCCN(C(=O)Nc1ccccc1)c1ccccc1 | 105 | 104 | -15 | 13 | 28*
COCCn1c(SCC(=O)Nc2ccccc2OC)nc2c([nH]c3ccccc32)c1=O | 108 | 104 | -22 | 9 | 26*
C=Cc1ccc(CSc2cc(C)nc3nc(C)nn23)cc1 | 98 | 102 | 1 | -2 | -14
COC(=O)C1=C(C)N(Cc2ccccc2)C(=NCCc2ccccn2)N[C@H]1c1cccc(F)c1 | 100 | 94 | 37* | 3 | -6

Screening data deposited in PubChem BioAssay by several laboratories.
